Assay outcomes deposited in PubChem by Sanford-Burnham Center for Chemical Genomics.
CYP2C19 inhib – inhibitors of human CYP2C19 | P33261 | CYP2C19 Supersomes, luciferin-H EGE luminescence, 30 min | inhibition, % at 5 µM | 21% of 96,000 active | AID 778;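 active = CYP2C19 inhibition above a set limit at 5 µM in the primary screen, cut at about 50% in these data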;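 note: plate controls were negative control wells for no effect and 2.5 mM tranylcypromine positive control for full effect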
CYP2C9 inh – inhibitors of human CYP2C9; 20% of 96,000 active; CYP2C9 Supersomes, luciferin-H conversion, luminescence; inhibition, % at 5 µM; AID 777; P11712;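 active = blocking of liver enzyme CYP2C9 beyond about 50% at 5 µM, limit read from the data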
PLAP activator – activators of human placental alkaline phosphatase; purified PLAP enzyme, luminescent substrate read-out; stronger effect = higher value; activation fold at 20 µM; 1.2% of 96,000 active; AID 696; in the data active = activation fold above about 2
Target sequence (P05187 whole entry, looked up): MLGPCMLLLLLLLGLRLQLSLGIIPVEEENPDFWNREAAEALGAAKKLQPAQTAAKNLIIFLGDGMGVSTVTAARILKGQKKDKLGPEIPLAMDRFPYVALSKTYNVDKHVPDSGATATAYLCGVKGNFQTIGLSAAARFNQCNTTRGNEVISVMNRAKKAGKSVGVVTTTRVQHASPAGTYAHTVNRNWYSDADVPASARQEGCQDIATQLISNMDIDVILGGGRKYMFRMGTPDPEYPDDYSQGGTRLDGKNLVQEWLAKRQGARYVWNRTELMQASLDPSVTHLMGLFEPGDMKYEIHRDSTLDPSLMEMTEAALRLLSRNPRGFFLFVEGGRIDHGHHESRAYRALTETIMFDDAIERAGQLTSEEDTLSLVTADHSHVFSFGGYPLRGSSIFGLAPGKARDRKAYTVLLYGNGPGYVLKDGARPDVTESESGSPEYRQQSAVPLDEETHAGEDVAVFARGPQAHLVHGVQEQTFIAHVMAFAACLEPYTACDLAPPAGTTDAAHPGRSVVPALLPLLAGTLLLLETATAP
CYP2C9 activ – CYP2C9 (human) activation. activation factor at 5 µM. 1.4% of 96,000 active. recombinant CYP2C9, luciferin-H conversion, luminescence; stronger effect = higher value; factor 1 = untreated enzyme, 0 = blocked;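 active = activation factor of 2 or more for CYP2C9 at a 5 µM dose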;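 note: 0 = sulfaphenazole-blocked wells and 1 = vehicle-only wells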
CYP2C19 activ – activators of human cytochrome P450 2C19; AID 1025; P33261; 96,000 tested, under 10 active; recombinant CYP2C19, luciferin-H EGE luminescence; stronger effect = higher value; 0 = fully inhibited enzyme, 1 = untreated enzyme; activation factor at 5 µM;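 active = activation factor of at least 2 at 5 µM in the primary screen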;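 note: 0 = wells with 2.5 mM tranylcypromine and 1 = vehicle-only wells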
An asterisk follows results filed as active. In the library only some 31% were active in any assay of this set; here they are far more common.

SMILES	CYP2C19 inhib	CYP2C9 inh	PLAP activator	CYP2C9 activ	CYP2C19 activ
Cc1cc(C)n2c(SCc3ccc(Cl)cc3Cl)nnc2n1	70*	-56	1	1.6	0.3
Cc1nc2nc(SCC(=O)N3CCOCC3)nn2c(C)c1Cc1c(F)cccc1Cl	18	53*	1.4	0.5	0.8
O=[n+]1c2c(n([O-])c3c1CCCC3)CCCCC2	2	0	0.9	1	1
COC(=O)c1ccc(-c2ccc(C(=O)N3CCCN(C)CC3)cc2)cc1	7	-26	1.1	1.3	0.9
Cc1ccc(C2CC(C(F)(F)F)n3nc(C(=O)NCC4CCCO4)cc3N2)cc1 (configuration not stated)	47	58*	1.7	0.4	0.5
COCCCNC(=O)c1ccccc1SC	-15	-33	1.2	1.3	1.1
CCOc1ccc(-n2nnc3c(=O)n(C/C=C/c4ccccc4)cnc32)cc1	-4	21	1.2	0.8	1
O=C(Cn1cccc1)Nc1ccc(OC(F)(F)F)cc1	51*	18	1	0.8	0.5
O=C(C1CCC1)N1CCc2cc(S(=O)(=O)Nc3ccc4c(c3)OCCO4)ccc21	2	0	1	1	1
CCOC(=O)C1CCCN(c2nnnn2-c2ccccc2)C1 (configuration not stated)	81*	39	1.2	0.6	0.2
CC(C)(NC(=O)N1CCCC1)c1cccc(C(C)(C)NC(=O)N2CCCC2)c1	-6	20	0.9	0.8	1.1
CC1Oc2ccccc2N(CC(=O)N2CCc3ccccc32)C1=O (configuration not stated)	52*	56*	1	0.4	0.5
CCOC(=O)c1c(NC(=O)CN(CC)CC)sc2c1CCC2	12	52*	1	0.5	0.9
Cc1ccc(-c2nnc(N3CCN(C(=O)c4ccco4)CC3)c3ccccc23)cc1	68*	76*	1.6	0.2	0.3
Cc1ccc(S(=O)(=O)Cn2nnnc2C(CC(C)C)N2CCN(c3ccc(F)cc3)CC2)cc1 (configuration not stated)	23	42	1.1	0.6	0.8
CCOC(=O)c1c(C)sc2c1N(C(=O)CN(CC)CC)c1cc(Cl)ccc1S2	70*	70*	1.8	0.3	0.3
CNc1cc(-n2nc(C)cc2-c2ccccc2)ncn1	61*	48	1.2	0.5	0.4
Nc1nonc1C(=O)NCCNC(=O)c1cccs1	3	-12	0.8	1.1	1
COc1ccc(CCNC(=O)CNCC2CCCO2)cc1OC (configuration not stated)	5	1	1.5	1	1
COc1ccc(C(=O)c2cnc3cc4c(cc3c2C)OCO4)cc1	95*	65*	1.8	0.4	0.1
OC1CCN(c2ncnc3c2nnn3Cc2c(F)cccc2Cl)CC1	48	48	1.6	0.5	0.5
CCc1cc2c(CN3CCN(C)CC3)cc(=O)oc2cc1O	-10	-26	1	1.3	1.1
CC(C)(C)C(=O)CC1(O)C(=O)N(Cc2ccc(Cl)cc2)c2ccccc21 (configuration not stated)	46	42	1.1	0.6	0.5
Cc1ccc2[nH]c(=O)c(N3CCOCC3)c(-c3ccccc3)c2c1	-7	-11	0.9	1.1	1.1
COc1ccc(N2C(=O)CCC(C(=O)NCc3cccnc3)C2c2ccc(OC)c(OC)c2)cc1 (configuration not stated)	19	16	1.5	0.8	0.8
SMILES	CYP2C19 inhib	CYP2C9 inh	PLAP activator	CYP2C9 activ	CYP2C19 activ
CCCc1cc(=O)n2[nH]c(NCc3c(F)cccc3Cl)nc2n1	13	47	1.1	0.5	0.9
COCc1cc(C)nc2sc(C(=O)N3CCN(c4ccccc4)CC3)c(N)c12	80*	78*	1.8	0.2	0.2
CCOC(=O)c1cc(C)n(Cc2ccccc2)c1C	65*	50*	1	0.5	0.3
COc1ccc(OC)c2sc(NC(=O)C3=COCCO3)nc12	13	31	1	0.7	0.9
COCCNCC(=O)NCC12CC3CC(CC(C3)C1)C2	4	-2	1	1	1
CCc1ccc(S(=O)(=O)N2CC(=O)Nc3ccccc32)cc1	74*	-68	0.8	1.7	0.3
NC(=O)c1oc2ccccc2c1NC(=O)C1CCCCC1	1	-172	1.1	2.7*	1
CC(C)(O)C#Cc1ccc(C(=O)NCc2cccs2)s1	-8	6	0.9	0.9	1.1
CNc1nc(OCCNC(=O)Nc2ccccc2)nc(N2CCOCC2)n1	34	65*	1	0.3	0.7
Cc1ccc(C(C)C)c(OCC(=O)OCc2c(C)noc2C)c1	9	38	0.9	0.6	0.9
Cc1ccc(NCCC(=O)c2ccc(Cl)cc2)cc1C	59*	5	0.9	1	0.4
N#Cc1c(NC(=O)CSc2nnnn2C2CCCC2)sc2c1CCCC2	3	28	1	0.7	1
O=C(CCOc1ccccc1)OCC(=O)c1cc2ccccc2o1	70*	65*	1.1	0.4	0.3
N#Cc1ccc(C2=NC(C(F)(F)F)(C(F)(F)F)c3c(n(Cc4ccco4)c(=O)[nH]c3=O)N2)cc1	32	96*	1.1	0	0.7
COc1ccc(Sc2cnn(-c3ccccc3)c(=O)c2Cl)cc1	35	85*	1	0.1	0.6
CCn1c(SCC(=O)Nc2nc(-c3ccc(C)cc3)cs2)nnc1-c1ccccc1O	57*	72*	1.6	0.3	0.4
O=C(NC1CCCCC1)N1CCCc2ccccc21	53*	14	1.1	0.9	0.5
Cc1ccc(CN2C(=O)CCC2C(=O)NCCCN2CCCC(C)C2)cc1 (configuration not stated)	-3	0	1.2	1	1
CCOC(=O)CN1C=C(c2ccc3ccccc3n2)C(C[N+](=O)[O-])c2ccccc21 (configuration not stated)	72*	92*	1.5	0.1	0.3
C/C=C/Cn1c(SCCCc2ccccc2)nc2c1c(=O)[nH]c(=O)n2C	58*	77*	1.2	0.2	0.4
CS(=O)(=O)N(CC(=O)Nc1ccccc1Sc1ccccc1)C1CCCCC1	24	42	1.9	0.6	0.8
COC(=O)c1ccc(Cn2cc(Cl)cn2)cc1	99*	53*	0.9	0.5	0
COc1ccc(CNC(=O)C2CCN(S(=O)(=O)c3ccc(-c4nn[nH]n4)cc3)CC2)cc1	-9	65*	1.2	0.3	1.1
Nc1c(NCc2ccccc2)c2ccccc2oc1=O	97*	73*	0.8	0.3	0
